From PubChem BioAssay (NCATS)
Records with an inconclusive call do not appear. Activity calls are given as the source filed them. Unless noted, calls follow the shape of the dose curve; as a rule, active = well fitted activation curve with a large enough effect in the main read-out, with a control signal flat (not every such curve was filed as active); inconclusive = small, poorly fitted or top-dose-only effect, or effect the other way, or a change in a side signal; inactive = flat fitted curve, though single readings scatter.

What follows are compounds tested against 3',5'-cyclic-AMP phosphodiesterase 4B (Homo sapiens) (UniProt Q07343) (assay: qHTS Assay for Inhibitors of PDE-IV (AID 607; also: % of control where 0% means no effect)). Details: HEK293 ACTOne CNG channel cells, membrane potential fluorescence; series mostly up to 22.9 µM; activation (PDE inhibition): at the top concentration.
Chain of 3',5'-cyclic-AMP phosphodiesterase 4B (Homo sapiens) (Q07343 whole entry, looked up): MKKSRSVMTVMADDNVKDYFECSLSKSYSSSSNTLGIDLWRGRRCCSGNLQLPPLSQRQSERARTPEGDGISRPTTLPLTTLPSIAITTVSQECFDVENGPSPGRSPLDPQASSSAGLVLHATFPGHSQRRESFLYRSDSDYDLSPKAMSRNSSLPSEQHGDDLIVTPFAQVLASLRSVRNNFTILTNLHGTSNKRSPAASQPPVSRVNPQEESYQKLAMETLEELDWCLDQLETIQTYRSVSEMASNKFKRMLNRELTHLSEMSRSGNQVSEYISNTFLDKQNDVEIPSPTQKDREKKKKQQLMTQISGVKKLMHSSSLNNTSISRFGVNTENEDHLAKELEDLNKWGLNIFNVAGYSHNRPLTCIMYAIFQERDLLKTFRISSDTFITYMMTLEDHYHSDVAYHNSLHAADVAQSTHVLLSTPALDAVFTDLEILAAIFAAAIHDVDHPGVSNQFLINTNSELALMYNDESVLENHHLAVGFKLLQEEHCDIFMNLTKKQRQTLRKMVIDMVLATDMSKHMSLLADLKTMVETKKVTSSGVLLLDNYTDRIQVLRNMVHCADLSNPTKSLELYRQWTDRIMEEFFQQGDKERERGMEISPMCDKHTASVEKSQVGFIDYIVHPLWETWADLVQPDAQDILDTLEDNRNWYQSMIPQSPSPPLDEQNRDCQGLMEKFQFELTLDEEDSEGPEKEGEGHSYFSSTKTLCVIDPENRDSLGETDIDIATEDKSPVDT
Procedure, shortened: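 Live HEK293 cells with a modified cyclic nucleotide-gated (CNG) channel report intracellular cAMP via membrane-potential dye fluorescence (ex 535/em 590 nm). Endogenous PDE-IV was targeted. Compounds were tested at up to 22.9 uM final; RO 20-1724 100 uM served as control.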

SMILES | activation (PDE inhibition)
Cc1noc(C)c1-c1nccc(NCc2ccccc2)n1 | 11.3% (inactive)
c1ccc(CNc2cc(-c3ccoc3)ncn2)cc1 | 20.9% (inactive)
CN(Cc1ccco1)c1cc(-c2cccnc2)ncn1 | 14.3% (inactive)
c1cncc(CNc2cc(-c3ccoc3)ncn2)c1 | 13.5% (inactive)
CC(=O)NCCNc1nc(-c2c(C)noc2C)nc2ccccc12 | 1.23% (inactive)
CC(=O)NCCNc1ccnc(-c2ccccc2C)n1 | -3.62% (inactive)
Cc1cnc(CNc2ccnc(-c3cccc(NS(C)(=O)=O)c3)n2)cn1 | -6.62% (inactive)
CS(=O)(=O)Nc1cccc(-c2cc(NCc3ccccc3)ncn2)c1 | 21.3% (inactive)
COc1ccc(CNc2ccnc(-c3cccnc3)n2)c(OC)c1 | 7.12% (inactive)
CN(Cc1ccco1)c1ccnc(-c2cccnc2)n1 | -1.45% (inactive)
CS(=O)(=O)Nc1cccc(-c2cncnc2Nc2ccccc2)c1 | 18.2% (inactive)
Cn1cc(-c2nc3cncnc3n(C3CC3)c2=O)c2ccccc21 | 5.21% (inactive)
Clc1ccccc1-c1nccc(NCCN2CCOCC2)n1 | 1.83% (inactive)
COc1cccc(-c2cncnc2NCc2cnc(C)cn2)c1 | 25.2% (inactive)
CN(C)C(=O)c1ccc(-c2nccc(-n3ccnc3)n2)cc1 | 3.5% (inactive)
COc1ccc2[nH]cc(CCNc3ncncc3-c3cccnc3)c2c1 | 1.08% (inactive)
N#Cc1ccccc1-c1ccc2ncnc(NCCN3CCOCC3)c2c1 | 26.9% (inactive)
CN(Cc1ccco1)c1ncncc1-c1cccnc1 | -1.89% (inactive)
COc1ccc2[nH]cc(CCNc3ccnc(-c4ccc5c(c4)OCO5)n3)c2c1 | -10.8% (inactive)
Cc1ccccc1-c1cc(NCc2cccnc2)ncn1 | 1.81% (inactive)
COCCNc1nc(-c2c(C)noc2C)nc2ccccc12 | -9.17% (inactive)
COc1ccccc1-c1cncnc1NCc1ccccc1 | 29.9% (inactive)
COc1ccccc1-c1nc(NCCN2CCOCC2)c2ccccc2n1 | 14.3% (inactive)
Cc1ccccc1-c1cc(N(C)Cc2ccco2)ncn1 | -12.3% (inactive)
CN(C)C(=O)c1ccc(-c2ccc3ncnc(N4CCOCC4)c3c2)cc1 | 26.6% (inactive)
CS(=O)(=O)Nc1cccc(-c2cncnc2-n2ccnc2)c1 | 16.6% (inactive)

What follows are compounds tested against Cytochrome P450 3A4 (Homo sapiens) (UniProt P08684) (assay: qHTS Assay for Inhibitors and Substrates of Cytochrome P450 3A4 (AID 884; active = well fitted inhibition curve with a large enough effect; also: potency is read from the fitted curve at half-maximal effect; nearly all actives have a fitted effect of over 50% in size)). Details: recombinant CYP3A4, Luciferin-PPXE luminescence; series mostly up to 57.1 µM; activity change, negative = inhibition: at the top concentration.
Chain of Cytochrome P450 3A4 (Homo sapiens) (P08684 whole entry, looked up): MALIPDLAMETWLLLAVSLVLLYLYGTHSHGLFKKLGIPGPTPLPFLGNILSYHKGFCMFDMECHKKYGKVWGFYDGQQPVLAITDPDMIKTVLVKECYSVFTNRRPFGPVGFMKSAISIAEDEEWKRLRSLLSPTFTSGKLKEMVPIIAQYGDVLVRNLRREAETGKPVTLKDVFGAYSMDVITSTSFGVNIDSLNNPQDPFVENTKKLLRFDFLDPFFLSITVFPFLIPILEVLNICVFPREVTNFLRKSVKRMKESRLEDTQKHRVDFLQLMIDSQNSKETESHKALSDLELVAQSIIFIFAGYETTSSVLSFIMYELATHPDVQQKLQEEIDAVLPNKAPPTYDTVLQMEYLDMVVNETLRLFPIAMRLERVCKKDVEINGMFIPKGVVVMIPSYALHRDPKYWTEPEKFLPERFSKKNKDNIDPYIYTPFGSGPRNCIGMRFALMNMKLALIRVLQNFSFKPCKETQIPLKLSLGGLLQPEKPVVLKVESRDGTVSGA
Procedure, shortened: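 20 nM human CYP3A4 with 25 uM Luciferin-PPXE (at KM) in 200 mM KPO4, preincubated 10 min with compound; NADPH regeneration started a 60 min RT reaction. Luciferin detected by luminescence, normalized to 57 uM ketoconazole as full inhibition.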

SMILES | Potency
Cc1noc(C)c1-c1nccc(NCc2ccccc2)n1 | 5010 nM (active)
CN(Cc1ccco1)c1cc(-c2cccnc2)ncn1 | 3160 nM (active)
COc1ccc(CNc2ccnc(-c3cccnc3)n2)c(OC)c1 | 631 nM (active)
CS(=O)(=O)Nc1cccc(-c2cncnc2Nc2ccccc2)c1 | 501 nM (active)
COc1ccc(CNc2ncncc2-c2ccc(N(C)C)cc2)c(OC)c1 | 199 nM (active)
COc1cccc(Cn2c(=O)c(-c3cccc(C#N)c3)nc3cnc(OC)nc32)c1 | 3160 nM (active)
COc1cccc(-c2cncnc2NCc2cnc(C)cn2)c1 | 1580 nM (active)
c1ccc(Nc2ncncc2-c2ccoc2)cc1 | 2000 nM (active)
COc1cccc(-c2cncnc2NCc2cccs2)c1 | 1580 nM (active)
COc1ccc2[nH]cc(CCNc3ncncc3-c3cccnc3)c2c1 | 794 nM (active)
COc1ccccc1-c1cc(Nc2ccn[nH]2)ncn1 | 3980 nM (active)
COc1ccccc1-c1cncnc1NCc1cccs1 | 398 nM (active)
CN(Cc1ccco1)c1ncncc1-c1cccnc1 | 2510 nM (active)
COc1ccc2[nH]cc(CCNc3ccnc(-c4ccc5c(c4)OCO5)n3)c2c1 | 2510 nM (active)
COc1ccccc1-c1nc(N(C)Cc2ccco2)c2ccccc2n1 | 7940 nM (active)
COc1ccccc1-c1cncnc1NCc1ccccc1 | 251 nM (active)
c1csc(CNc2nc(-c3ccoc3)nc3ccccc23)c1 | 7940 nM (active)
CS(=O)(=O)Nc1cccc(-c2cncnc2-n2ccnc2)c1 | 7940 nM (active)
